Shown are actives, neighbours in structure and some others; about 13% of the full set was active somewhere.
Lamin A splicing: qHTS Assay for Modulators of Lamin A Splicing; HeLa LMNA splicing GFP/RFP minigene ratio, 48 h; Potency, µM (highest dose often 46.1 µM), for the others: at the top dose ratio change, negative = inhibition, actives largely listed as inhibitors; hit rate 0.01% among 200,000; AID 1487, 2009; active = well fitted inhibition curve with a large enough effect in the signal ratio, with a control signal flat, not every such curve was filed as active; inconclusive = small, poorly fitted or top-dose-only effect, or effect the other way, or a change in a side signal; the % refers to the signal ratio; also: potency is read from the fitted curve at half-maximal effect; % is scaled to controls: 0 for no effect and ±100 for the full control effect
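S3 HeLa cells stably expressing lamin A-EGFP splicing minigene plus DsRed2, 600 cells/well, 48 h compound exposure at 37C. Laser-scanning cytometry; analysed as GFP (500-530 nm)/RFP (575-640 nm) total intensity ratio; 0.5% DMSO vehicle.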
miR-21 act: qHTS Assay for Modulators of miRNAs and/orActivators of miR-21. HeLa miR-21 FLuc reporter, luciferase, 48 h. Potency, µM (doses to about 38.3 µM), without a hit: at the top dose activity change, positive = activation, actives largely listed as activators. 340,000 tested, under 10 active. AID 2288, 2010;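 also: % of control where 0% means no effect; miR-21 action dims this reporter so a rising signal means less miR-21 action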
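HeLa miR-21-FLuc reporter line, endogenous miR-21; 2000 cells/well in DMEM/10% FBS; compound titration up to ~40uM final, 48 h, 37 degree Celsius; luciferase detection reagent, 15 min lysis, CCD luminescence.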
ALDH1A1 inh: qHTS Assay for Inhibitors of Aldehyde Dehydrogenase 1 (ALDH1A1); hit rate 7.3% among 220,000; Aldehyde dehydrogenase 1A1 (Homo sapiens), P00352; AID 1030, 2008; Purified ALDH1A1, NADH fluorescence, propionaldehyde substrate; Potency, µM (doses to about 75.3 µM), for inactives: at the highest dose activity, negative = inhibition, usual class: inhibitors; active = well fitted inhibition curve with a large enough effect, not every such curve was filed as active; inconclusive = small, poorly fitted or top-dose-only effect, or another doubt; inactive = no such curve, though single readings can be large or run the other way;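 also: potency is read from the fitted curve at half-maximal effect; plate controls were no enzyme wells and a reference inhibitor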
Target sequence (P00352 whole entry, looked up): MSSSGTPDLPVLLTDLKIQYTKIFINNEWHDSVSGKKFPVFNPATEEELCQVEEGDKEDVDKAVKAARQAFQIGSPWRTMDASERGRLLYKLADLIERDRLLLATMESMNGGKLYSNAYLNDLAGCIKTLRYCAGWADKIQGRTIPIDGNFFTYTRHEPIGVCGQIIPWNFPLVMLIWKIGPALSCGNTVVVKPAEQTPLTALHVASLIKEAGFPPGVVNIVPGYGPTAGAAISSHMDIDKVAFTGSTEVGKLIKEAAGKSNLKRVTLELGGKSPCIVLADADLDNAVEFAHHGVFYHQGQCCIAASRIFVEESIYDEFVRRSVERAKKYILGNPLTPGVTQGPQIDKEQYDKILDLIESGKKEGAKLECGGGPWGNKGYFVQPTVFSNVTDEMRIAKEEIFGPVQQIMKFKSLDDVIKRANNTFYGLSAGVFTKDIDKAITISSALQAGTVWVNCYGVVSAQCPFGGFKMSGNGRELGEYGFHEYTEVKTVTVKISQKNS
G9a block: qHTS Assay for Inhibitors of Histone Lysine Methyltransferase G9a. G9a H3K9 monomethylation, AlphaScreen, 2 h. Potency, µM (doses to about 102 µM), for the others: at the highest dose activity, negative = inhibition, hits mostly inhibitors. hit rate 8.8% among 350,000. AID 504332, 2011; also: potency is read from the fitted curve at half-maximal effect; % is scaled to controls: 0 for no effect and ±100 for the full control effect; nearly all actives have a fitted effect of over 75% in size
Target sequence (Q96KQ7 913-1193 limits assumed): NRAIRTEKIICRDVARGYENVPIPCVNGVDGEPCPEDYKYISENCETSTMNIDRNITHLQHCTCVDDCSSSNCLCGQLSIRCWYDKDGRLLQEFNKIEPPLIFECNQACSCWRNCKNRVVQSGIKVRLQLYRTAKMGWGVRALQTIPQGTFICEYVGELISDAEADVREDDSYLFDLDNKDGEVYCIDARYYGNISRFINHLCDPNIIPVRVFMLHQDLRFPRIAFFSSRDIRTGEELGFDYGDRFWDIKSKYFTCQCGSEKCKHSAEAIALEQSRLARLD
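Step 1: enzyme (final 20 nM) with compound, 15 min RT. Step 2: substrate peptide 500 nM and SAM 20 uM, 2 h RT. Step 3: anti-H3K9me1 antibody and AlphaScreen beads, 10 min, then plate read.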
JMJD2E inh: qHTS Assay for Inhibitors of Human Jumonji Domain Containing 2E (JMJD2E); Lysine-specific demethylase 4E (Homo sapiens), B2RXH2; JMJD2E catalytic domain, FDH-coupled NADH fluorescence (FDH is formaldehyde dehydrogenase); Potency, µM (titrated, usually from 57.1 µM), for inactives: top-dose activity change, negative = inhibition, hits mostly inhibitors; hit rate 1.6% among 230,000; AID 2147, 2009; active = well fitted inhibition curve with a large enough effect, not every such curve was filed as active; inconclusive = small, poorly fitted or top-dose-only effect, or another doubt; inactive = no such curve, though single readings can be large or run the other way;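 also: potency is read from the fitted curve at half-maximal effect; 0% = wells with enzyme and -100% = buffer wells without enzyme; nearly all actives have a fitted effect of over 50% in size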
Sfp PPTase inh: qHTS Assay for Inhibitors of Bacillus subtilis Sfp phosphopantetheinyl transferase (PPTase); Potency, µM, for the others: largest response in the series, negative = inhibition, most hits filed as inhibitors; Biochemical Sfp PPTase activity, qHTS; hit rate 3.5% among 310,000; AID 1490, 2009;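 also: the enzyme is Sfp with the accession as filed and its product quenches rhodamine fluorescence; potency is read from the fitted curve at half-maximal effect; 0% = enzyme reaction without inhibitor and -100% = no enzyme wells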
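Buffer: 50 mM Hepes-Na pH 7.6, 10 mM MgCl2, 0.01% Nonidet P-40, 0.01% BSA. Enzyme 15 nM, pre-exposed to compound 15 min; substrates then added and fluorescence change tracked over 30 min.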
The depositor's hits bear a star; ? = inconclusive; . = not tested or not shown; [ ] = another dose, or the depositor's remark. Unless noted, calls follow the shape of the dose curve; as a rule, active = well fitted curve in the direction sought with a large enough effect; inconclusive = small, poorly fitted or top-dose-only effect, or another doubt; inactive = no such curve, though single readings can be large; an effect the other way counts as inactive or inconclusive.

SMILES	Lamin A splicing	miR-21 act	ALDH1A1 inh	G9a block	JMJD2E inh	Sfp PPTase inh
COc1cccc(/C=N/n2c(C3CCCCC3)n[nH]c2=S)c1	.	6.1%	.	2.51µM*	.	-20.5%
O=c1[nH]c(=S)[nH]c2sc3c(c12)CCCCCC3	.	-7.6%	.	2.24µM*	.	-21.7%
COc1ccc(C(=O)/C=C/c2ccc(N(C)C)cc2)c(OC)c1	.	-0.1%	.	-1.2%	-3.3%	-18.1%
O=C(Nc1ccc(OC(F)(F)F)cc1)c1ccc2nc[nH]c2c1	.	-28.2%	.	50.1µM*	.	4.3%
COc1cc(C(=O)Nn2c(C)nc3ccccc3c2=O)cc(OC)c1OC	.	8.1%	.	-6.5%	.	17.3%
N#CC(c1ccc(Cl)cc1)c1ncc(C(F)(F)F)cc1Cl (stereo unspecified)	3.9%	1.1%	5.6%	110.1%[59 µM]	0.2%	0.1%
CCOC(=O)c1cccc(NC(=O)CCc2c(C)nn(-c3ccc(N4CCOCC4)nn3)c2C)c1	?	-1.1%	.	29.6%[59 µM]	.	.
c1cncc(-c2cncnc2NC2CCNCC2)c1	-9.5%	.	25.1µM*	-0.1%[0.501 µM]	.	-6.2%
O=C(O)CCS(=O)(=O)c1cccc2cccnc12	-0.7%	-7.1%	-8.8%	?	-1.0%	12.4%
C/C(=C(/CCO)SS/C(CCO)=C(\C)N(C=O)Cc1cnc(C)nc1N)N(C=O)Cc1cnc(C)nc1N	.	.	.	-27.4%[12.7 µM]	.	-3.8%
Cc1ccccc1Nc1nc(CSc2nnnn2-c2ccccc2)cs1	-7.7%	1.5%	7.94µM*	39.8µM*	3.9%	44.7µM*
COc1cc(NS(=O)(=O)c2ccc(NC(=O)c3ccccc3C(=O)O)cc2)nc(OC)n1	.	-1.1%	.	-29.9%[59 µM]	.	.
Cc1c(C=O)c(Cl)n(C)c(=O)c1C#N	17.6%[9.22 µM]	-0.5%	-9.3%	39.8µM*	20µM*	?
Cc1sc2ncnc(OCC(=O)N3CCN(C(=O)c4ccco4)CC3)c2c1C	-34.1%[46 µM]	-0.7%	3.16µM*	?	8.9%	7.8%
COc1ccc(CN(CC(=O)NCC2CCCO2)C(=O)CCC(=O)Nc2nccs2)cc1 (stereo unspecified)	.	0.9%	.	-6.2%	.	-2.7%
CCOC(=O)c1cc(-c2ccccc2)n(CC(=O)Nc2ccc(OC)cc2OC)c1C	7.8%[46 µM]	-7.1%	.	-16.9%[59 µM]	.	.
Cc1ccc(Nc2ccc(N3CCN(C(=O)c4cccc([N+](=O)[O-])c4)CC3)nn2)cc1	2.0%[46 µM]	1.7%	.	-4.6%[59 µM]	.	.
CC(=O)/C(N=Nc1nc2c([nH]1)c(=O)n(C)c(=O)n2C)=C(\C)O	.	-2.1%	.	11.4%	-7.5%	-2.2%
O=C(O)c1ccc(Oc2ccc(S(=O)(=O)c3ccc(C(=O)O)c(C(=O)O)c3)cc2)cc1	.	-0.7%	.	50.1µM*	.	16.5%
Cn1c(=O)c(=O)n(C)c2cc(S(=O)(=O)N3CCCC3C(=O)Nc3ccc(F)cc3)ccc21 (stereo unspecified)	.	-7.0%	.	-139.4%	.	14.5%
NC(=O)c1ccc(SCC(=O)OCC(=O)N2CCCCC2)c([N+](=O)[O-])c1	.	.	.	50.1µM*	.	.
N=C(N)c1ccc(N2CCN(C3CCN(CC(=O)O)CC3)CC2)cc1	.	.	-2.9%	.	-10.1%	11.9%
CC(C)=CCN1CCN(CCC2=C(C)CCCC2(C)C)CC1CCO (stereo unspecified)	.	0.2%	5.9%	-5.2%	-3.6%	16.3%
CN1C=CC=C/C1=C1\SC(=S)N(CC(=O)O)C1=O	?	-2.7%	?	20µM*	?	44.7µM*
CCOC(=O)CNC(=O)CSc1nc2sc(C)c(C)c2c(=O)n1C	-3.1%	-1.4%	?	44.7µM*	-1.3%	-0.7%
SMILES	Lamin A splicing	miR-21 act	ALDH1A1 inh	G9a block	JMJD2E inh	Sfp PPTase inh
Cc1cccc(-n2c(=S)[nH]c3sc4c(c3c2=O)CCc2ccccc2-4)c1	.	-28.0%	3.16µM*	?	5.7%	6.1%
Cc1nc(NS(=O)(=O)c2ccccc2)sc1NC(=O)Nc1ccccc1	.	-1.8%	10.2%	?	-2.2%	44.7µM*
CC(=C1C(=O)c2ccccc2C1=O)N1CCN(c2ccc(F)cc2)CC1	3.7%[46 µM]	-13.2%	17.8µM*	50.1µM*	?	5.5%
O=C(C1CCN(Cc2ccccc2O)CC1)N1CCN(Cc2ccc3c(c2)OCO3)CC1	.	2.9%	.	6.31µM*	.	-8.3%
CN(C)CCNC(=O)c1coc(=O)c(Br)c1	?	-2.9%	?	15.8µM*	?	4.4%
CCCc1cc(=O)oc2c3c(ccc12)OCN(Cc1ccccc1OC)C3	.	10.1%	.	-2.5%[59 µM]	.	.
CCOC(=O)C1CCN(S(=O)(=O)c2ccc3c(c2)N(C(C)=O)CC(C)S3)CC1 (stereo unspecified)	.	19.5%	.	55.3%	.	14.5%
CC(=O)O[C@H]1CC[C@@]2(C)C(=CC[C@@H]3[C@@H]4CC[C@H](c5cc(C(F)(F)F)n(C(C)=O)n5)[C@]4(C)CC[C@@H]32)C1	.	.	3.8%[13.5 µM]	.	.	.
C=CCn1c(CNC(=O)c2ccco2)nnc1SCC(=O)c1ccc(F)cc1	.	-0.2%	.	?	.	11.8%
Cc1ccc(C2=NN=C(NC(=O)C(F)(F)F)SC2)cc1	?	-34.9%	-18.0%	28.2µM*	-4.3%	?
CN1CCN(C(=S)NC(=O)c2ccccc2Cl)CC1	.	-3.1%	.	50.1µM*	.	-28.2%
O=C(NC(=S)Nc1ccc2[nH]c(=O)[nH]c2c1)c1ccccc1[N+](=O)[O-]	.	-36.6%	.	-9.5%	.	-1.8%
O=S(=O)(c1ccc(Cl)nc1)N1CCN(Cc2ccc3c(c2)OCO3)CC1	0.5%	-7.8%	14.1µM*	-9.1%[59 µM]	1.2%	-2.2%
COc1cccc(OCCCCN2CCCCC2)c1	-8.5%	1.4%	-17.8%	?	-29.5%	2.8%
Cc1ccc(CNc2nc(-c3ccco3)nn2C(=O)c2ccccc2[N+](=O)[O-])cc1	-0.6%[46 µM]	6.3%	.	12.6µM*	.	.
CSc1ccccc1NC(=O)CSc1nnnn1-c1ccccc1SC	-8.6%	0.7%	11.2µM*	-33.2%[59 µM]	-6.6%	6.7%
Cc1ccc(Cn2c(CN3CCOCC3)nc3c2c(=O)n(C)c(=O)n3C)cc1	-7.7%	3.1%	10µM*	-22.0%[59 µM]	5.6%	7.8%
Cc1ccc(S(=O)(=O)NCCOCCNS(=O)(=O)c2ccc(C)cc2)cc1	-9.8%	-2.3%	12.6µM*	14.1%	-0.5%	7.2%
Cc1nn(-c2ccccc2)cc1/C=N/NC(N)=S	.	-24.0%	.	2.1%[59 µM]	0.5%	25.3%
